About 13,000 (27%) of roughly 48,000 compounds showed an effect of 50% or more. This is one part of the list.
System: Wolbachia pipientis
Experiment: Anti-Wolbachia Cell-Based Screen
Format: functional
Parameters: scale not given: in the data most compounds retested in dose-response had high values
Conditions: 5 µM

Row | SMILES | Percent Effect [%]
1 | COC[C@@H]1CC[C@H]2[C@H](CCN2S(=O)(=O)c2cccc(C)c2)O1 | 4.659
2 | COCCCN1C(=O)CC[C@H]2CN(c3cnc4ccccc4n3)CC[C@H]21 | 2.221
3 | Cc1noc(C)c1C(=O)NCc1ccnc(OCC(F)(F)F)c1 | -2.057
4 | CCN(C(=O)CN1CCCC1c1ccc(OC)cc1)c1ccccc1 (stereo not drawn) | 3.138
5 | Cc1cccc(=O)n1CCCNc1nc(N(C)C)nc2c1CCNC2 | 32.54
6 | CC(C)=CCN1C[C@H]2CC[C@@H]1CN(Cc1coc(C)n1)C2 | -7.778
7 | CC(=O)N1[C@H](Cn2cncn2)C[C@@H]2CN(c3ncc(F)cn3)CC[C@@H]21.O=C(O)C(F)(F)F | -4.782
8 | CC(=O)N1CCC(c2nccnc2-c2ccc(C(=O)O)cc2)CC1 | 96
9 | CCOCC1c2c(cnn2CC2CC2)CCN1Cc1nccs1.O=C(O)C(F)(F)F.O=C(O)C(F)(F)F (stereo not drawn) | 115.2
10 | CN(Cc1ccccn1)C(=O)[C@]12COC[C@H]1CN(Cc1cnn(C)c1)C2 | -17.57
11 | O=C([C@@H]1CC[C@@H]2[C@@H](CCN2c2ncccn2)O1)N1CCCO1 | 3.223
12 | CNC(=O)[C@@H]1[C@@H](c2ccccc2)CN2CCN(Cc3ccccn3)C[C@H]12 | 89.14
13 | C=C(C)CN1CCC(NC(=O)NCCc2ccc(N(C)C)cc2)CC1 | -10.94
14 | CC(O)CN1CCN(C(=O)c2ccc(N(C)C)nc2)CC1 (stereo not drawn) | 3.143
15 | CNC(=O)C1Cc2ccccc2CN1CCC#N (stereo not drawn) | -3.828
16 | CN(Cc1ncnn1C)C1CCN(c2sccc2C#N)C1=O (stereo not drawn) | 7.621
17 | CCCS(=O)(=O)N1Cc2ccnn2CC(c2nc(C)no2)C1.O=C(O)C(F)(F)F (stereo not drawn) | -10.4
18 | COc1cc(N2CCCC(c3nccn3CCN(C)C)C2)nc(N)n1 (stereo not drawn) | -7.598
19 | c1ccc2cc(OCCN3CCn4c(nnc4C4CC4)C3)ccc2c1 | 2.138
20 | Cc1cncc(C(=O)N2CCNCC2C(=O)Nc2ccc(C)nc2)c1 (stereo not drawn) | 4.535
21 | COc1ccc2c(c1)CN(C)C(=O)CCN2CC(O)C(F)(F)F (stereo not drawn) | 104.6
22 | COc1ccccc1CN1C(=O)O[C@@H]2CN(c3nccs3)C[C@@H]21 | -9.448
23 | O=C(Nc1ccc(F)cc1F)N(CCC(F)(F)F)C[C@H](O)CO | -18.87
24 | Cc1nc(-c2ccsc2)ccc1C(=O)NCCN1CCOCC1 | -7.078
25 | CC1(C)CN(C(=O)c2cnc(-c3ccccn3)nc2)CC[C@]1(C)O | -14.16

Row | SMILES | Percent Effect [%]
26 | COc1cccc(-c2noc(C3CCN(Cc4cn(C)nc4C)C3)n2)c1 (stereo not drawn) | -2.203
27 | CN(C(=O)c1cc(F)ccc1F)[C@@H]1CC[C@@H](O)[C@@H]1O | 103
28 | CCC(C)c1noc(C2CCN(C(=O)c3cccs3)CC2)n1 (stereo not drawn) | -5.715
29 | O=C(NCc1ccccc1)N1CCC2(CC(=O)N(c3ccsc3)C2)C1 (stereo not drawn) | -8.501
30 | O=C(CCc1ccco1)N1CCC(Nc2cccnn2)CC1 | 108.6
31 | CN1CC(=O)N(c2ccsc2)CC12CCN(S(C)(=O)=O)C2.O=C(O)C(F)(F)F (stereo not drawn) | -22.3
32 | CC(=O)c1sc2nc3c(c(C(F)(F)F)c2c1N)CN(C(C)=O)CC3 | -4.263
33 | Cc1ccn(CCNc2ncnc3c2CCN(c2cnccn2)CC3)n1 | 7.115
34 | Cc1nc(CNC(=O)Cn2nc(-c3ccc(F)cc3)oc2=O)cs1 | -1.04
35 | CNC(=O)c1cc(NC(=O)Nc2cnn(CC(C)C)c2)ccc1F | 106.8
36 | O=C(c1ccc2[nH]nnc2c1)N1CCC(Nc2cccnn2)CC1 | 101.2
37 | CCc1nc(CCNC(=O)NC2CC(=O)N(C(C)(C)C)C2)cs1 (stereo not drawn) | 17.05
38 | COCCNC(=O)Cn1c(-c2ccc(F)cc2)nc(C)c(CCO)c1=O | 103.8
39 | COc1c(C)cnc(CSc2nnc(C)s2)c1C | 6.724
40 | COc1ccc(-c2cc3cccn(CC(=O)N4CCOCC4)c-3n2)cc1 | 153.8
41 | Cc1cc(C(=O)N2CCCC2)ccc1NCc1nc(CC(C)C)no1 | 81.12
42 | CC(C)N1CC[C@H]2[C@H](C[C@@H](Cn3cncn3)N2c2nccs2)C1.O=C(O)C(F)(F)F.O=C(O)C(F)(F)F | 110.1
43 | CCS(=O)(=O)CC(=O)N1CCCC(c2noc(C(C)C)n2)C1 (stereo not drawn) | -6.108
44 | CN(CC(O)C1CC1)C(=O)Nc1ccc(F)c(-n2cccc2)c1 (stereo not drawn) | 2.69
45 | O=C(NCc1ccccn1)[C@@H]1COC[C@H]2CN(c3ncccn3)C[C@H]21.O=C(O)C(F)(F)F.O=C(O)C(F)(F)F | -2.042
46 | CN(C)c1ccc(CNc2cncc(-n3cccn3)n2)cc1 | 6.951
47 | Cc1ccc(O)c(C(=O)N2CCCC2CC(=O)c2cnn(C)c2)c1 (stereo not drawn) | -14.12
48 | CN(CCNC(=O)Nc1ccncc1)C1CCCCC1 | -10.45
49 | O=C(c1cc(COc2ccc3c(c2)OCO3)[nH]n1)N1CCCC1 | -5.101
50 | O=C(CN1CCNCC1)N1CC[C@@H](c2ccc3ccccc3c2)[C@H](O)C1 | 6.521

Row | SMILES | Percent Effect [%]
51 | CCOCC1c2c(ncn2C)CCN1C(=O)c1cscn1 (stereo not drawn) | 99.42
52 | CC(C)c1nc(CN(C)C2CCN(CCn3cc(C#N)cn3)C2)no1 (stereo not drawn) | 72.8
53 | N#Cc1ccc(C(=O)N2CCc3c(COCC4CC4)cncc3C2)cc1 | 120.9
54 | CSc1ncc(C(=O)N2C[C@H]3CC[C@@H]2CN(c2ncccn2)C3)cn1 | -34.6
55 | CN1CCOC(CN(C(=O)CCc2ccco2)c2nccs2)C1 (stereo not drawn) | 89.12
56 | CC(C)C(=O)NS(=O)(=O)c1ccc(C#N)cc1C(F)(F)F | 109
57 | O=C(c1cc(Cl)c[nH]c1=O)N1C[C@@H]2CC[C@H](C1)N(Cc1ccccc1)C2 | 80.73
58 | O=C(CCCc1ccccn1)N1CCC(Nc2cccnn2)CC1 | -8.554
59 | CCOc1ccc(Cl)cc1C(C(=O)O)N1CCCC1 (stereo not drawn) | -26.77
60 | CC(O)CN1CC(C)(C)CN(C(=O)CCc2ccccc2)CC1=O (stereo not drawn) | 108.2
61 | Cc1noc(C)c1CN1C(=O)[C@H]2CC[C@@H]1CN(Cc1ccc(Cl)cc1)C2 | -8.21
62 | CN(C)c1ccc(C(=O)N2C[C@@H](CN3CCCCC3)[C@@H](CO)C2)cc1 | -5.628
63 | O=C(NCCc1ccccn1)NC1CCN(c2ncccn2)CC1 | 4.674
64 | COCCNC(=O)Cn1c(-c2cccc(F)c2)nc(C)c(CCO)c1=O | 196.7
65 | Cc1cnn(CC2CCCCN2C(=O)Cc2csc(C)n2)c1 (stereo not drawn) | 1.923
66 | NC(=O)C1CN(Cc2c(O)ccc3oc4c(c23)CCCC4)CCO1 (stereo not drawn) | -16.77
67 | Cc1cccc(C(=O)N2CCCN(Cc3cscn3)CC2)c1 | 101.4
68 | COc1ccc(Br)cc1CN(C)C(C)c1nc(C(C)C)no1 (stereo not drawn) | 18.35
69 | Cc1cccc(C2CCCN2C(=O)CN(C)S(C)(=O)=O)c1C (stereo not drawn) | -12.58
70 | CCCN(Cc1ccc(C(=O)NCC2COCCO2)c(=O)[nH]1)C1CC1 (stereo not drawn) | 2.285
71 | COCCO[C@@H]1C[C@H]2CN(C(=O)c3cnccn3)CCN2C1 | -15.94
72 | OC1CCN(C2CCN(Cc3cnc(-c4cccs4)nc3)CC2)CC1 | 3.199
73 | Cc1noc(C)c1-c1n[nH]c2c1CN(S(=O)(=O)c1cccs1)CC2 | 16.83
74 | COc1ccccc1OC1CN(C(=O)CN(C)Cc2ccncc2)C1 | -7.187
75 | COc1ccc(C2=CCN(C(=O)C3CCC3)CC2)cc1 | 121.8

Row | SMILES | Percent Effect [%]
76 | Cc1ccc(N2CCCC(NCc3ccc(Cl)o3)C2)nn1 (stereo not drawn) | 93.48
77 | CC(c1ccc(Cl)cc1)N1CCN(CCNS(C)(=O)=O)CC1 (stereo not drawn) | -1.965
78 | Cc1nc(C)c(C(=O)N2Cc3ccccc3OCC2Cn2ccnc2)o1 (stereo not drawn) | -31.31
79 | CC(C)CN1CCNC(=O)C12CCN(S(=O)(=O)c1ccc(F)cc1)CC2 | -14.33
80 | CC1Cc2ccccc2N1Cc1occc1C(=O)OCC(N)=O (stereo not drawn) | -8.495
81 | O=C(CCc1nc(Cl)n[nH]1)N1CCC2(CCCNC2=O)C1 (stereo not drawn) | 7.017
82 | CC(C)N(C)CCCNC(=O)c1cnc(-c2ccccc2)nc1 | -3.501
83 | CC(=O)Nc1nc(CN2CCOC(Cn3nc(C)cc3C)C2)cs1 (stereo not drawn) | 94.09
84 | CCCn1nc(C)c(CNC(=O)c2snnc2C)c1C | -13.49
85 | CCOCC1CN(C(=O)Cc2ccccn2)Cc2c1cnn2CC (stereo not drawn) | -48.51
86 | CCCC(O)CN1CCC(=O)N(CCOC)Cc2cc3c(cc21)OCO3 (stereo not drawn) | 110.9
87 | N#Cc1cccc(N2CCC(c3nccn3Cc3cscn3)CC2)n1 | 19.37
88 | O=C(c1ccncc1)N1CCCC1C1CCN(Cc2ccccc2)CC1 (stereo not drawn) | -37.72
89 | CNC(=O)Cn1nc(C(C)C)c2cnn(C(C)(C)C)c2c1=O | -6.377
90 | CCN(CCn1cccn1)Cc1nc(-c2ccc(C)o2)oc1C | 17.65
91 | O=C1CCCN1CC1CN(C(=O)C2CCOCC2)Cc2nccn2C1 (stereo not drawn) | -10.76
92 | COc1ccnc(N2CCN(C(=O)Cc3ccc(C#N)cc3)CC2)n1 | 1.226
93 | CC(Cn1cccn1)C(=O)N1CCC(Nc2cccnn2)CC1 (stereo not drawn) | -6.529
94 | COc1ccccc1OCc1cc(C(=O)N2CCS(=O)(=O)CC2)n[nH]1 | -14.83
95 | O=C(O)C1(Oc2ccc3c(c2)OCO3)CCN(C2CCOCC2)CC1 | 140.6
96 | CCN(CC)c1ccc(NC(=O)NC(C)Cn2cccn2)cn1 (stereo not drawn) | -15.96
97 | CCN1C(=O)C[C@@H]2[C@@H]1CCN2S(=O)(=O)c1ccc(OC)cc1 | 1.644
98 | O=C(O)C1c2nc[nH]c2CCN1CC(c1ccccc1)c1ccccc1 (stereo not drawn) | -19.87
